Results: the supplement of paper PMC10849652
About 7,900 targets were measured; listed, in parts, are those with a hit and a random draw of the rest. About 0.6% of all pairs of compound and target were hits.

Experiments:
Assay in all cases: log2 fold change, soluble protein after heating vs DMSO (PISA); higher = thermal stabilisation; K562 cells, 10 uM, 30 min; active = over 0.2 and 3.5 SD of the protein, either way, in both replicates (recomputed)
[1] = compound: CS(=O)(=O)c1ccc(-c2cnc(N)c(C(=O)Nc3ccccc3)n2)cc1
Summary of the method: (§1)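 K562 cells at 2×10^6 cells/mL were exposed to 10 μM compound for 30 min, then aliquots were heated for 3 min across 48°C-58°C, pooled, and extracted in PBS containing 0.5% NP-40 at 4°C. The supernatant after 21,000xg for 90 min was taken as soluble protein and measured by TMTpro 16plex LC-MS/MS with channel sums equalised. Thermal stability is reported relative to control samples, with values from duplicates. Fold changes are given on a log2 scale.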

[2] = compound: C[C@@H](Oc1cc(-c2cnn(C3CCNCC3)c2)cnc1N)c1c(Cl)ccc(F)c1Cl [crizotinib]
Summary of the method: as §1

[3] = compound: C[C@@H]1COCCN1C2=NC(=NC(=C2)C3(CC3)S(=O)(=O)C)C4=C5C=CNC5=CC=C4
Summary of the method: as §1

[4] = compound: C[C@H](C1=CC=C(C=C1)C(=O)NC2=C3C=CNC3=NC=C2)N
Summary of the method: as §1

[5] = compound: C[C@H](Nc1ncnc2nc[nH]c12)c1cc2cccc(Cl)c2c(=O)n1-c1ccccc1 [duvelisib]
Summary of the method: as §1

[6] = compound: Cc1cc(Nc2cc(CN3CCOCC3)c3nc(C)c(Cc4ccc(Cl)cc4F)n3n2)n[nH]1 [gandotinib]
Summary of the method: as §1

[7] = compound: Cc1cc(Nc2cc(N3CCN(C)CC3)nc(Sc3ccc(NC(=O)C4CC4)cc3)n2)n[nH]1 [tozasertib]
Summary of the method: as §1

[8] = compound: Cc1cc(SCc2sc(-c3ccc(C(F)(F)F)cc3)nc2C)ccc1OCC(=O)O
Summary of the method: as §1

[9] = compound: Cc1ccc(-n2nc(C(C)(C)C)cc2NC(=O)Nc2ccc(OCCN3CCOCC3)c3ccccc23)cc1 [doramapimod]
Summary of the method: as §1

[10] = compound: Cc1ccc(C(=O)N(CCCN)[C@@H](c2nc3cc(Cl)ccc3c(=O)n2Cc2ccccc2)C(C)C)cc1 [ispinesib]
Summary of the method: as §1

Measured: log2 fold change

ACSL3 (UniProt O95573)
Sequence of UniProt O95573 (O95573 whole entry, looked up): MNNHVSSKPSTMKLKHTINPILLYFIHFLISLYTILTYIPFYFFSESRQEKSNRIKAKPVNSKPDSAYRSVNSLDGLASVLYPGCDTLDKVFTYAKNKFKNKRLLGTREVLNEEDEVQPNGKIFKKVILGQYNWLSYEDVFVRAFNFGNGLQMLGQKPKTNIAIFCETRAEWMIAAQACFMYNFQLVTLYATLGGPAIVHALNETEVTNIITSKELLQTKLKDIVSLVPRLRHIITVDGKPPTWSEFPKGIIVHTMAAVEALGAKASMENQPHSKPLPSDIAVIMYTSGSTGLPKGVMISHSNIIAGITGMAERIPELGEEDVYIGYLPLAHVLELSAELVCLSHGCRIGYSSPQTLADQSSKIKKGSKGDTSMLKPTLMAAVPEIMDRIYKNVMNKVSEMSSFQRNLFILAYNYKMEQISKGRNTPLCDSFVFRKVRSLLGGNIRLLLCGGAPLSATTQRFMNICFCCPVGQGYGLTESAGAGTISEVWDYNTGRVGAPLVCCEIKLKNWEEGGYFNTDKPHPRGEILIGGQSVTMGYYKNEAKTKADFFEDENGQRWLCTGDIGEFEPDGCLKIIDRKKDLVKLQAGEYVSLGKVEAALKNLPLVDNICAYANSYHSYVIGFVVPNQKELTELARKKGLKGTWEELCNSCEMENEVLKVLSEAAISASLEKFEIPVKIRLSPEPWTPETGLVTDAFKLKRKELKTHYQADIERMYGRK
inactive: [1] 0.009 | [2] -0.013 | [3] 0.011 | [4] -0.024 | [5] 0.043 | [6] -0.046 | [7] 0.001 | [8] 0.097 | [9] -0.033 | [10] -0.024

ATRN (UniProt O75882)
inactive: [1] -0.049 | [2] 0.01 | [3] 0.116 | [4] 0.087 | [5] -0.028 | [6] -0.002 | [7] -0.003 | [8] 0.071 | [9] -0.238

ATG4B isoform 2 (UniProt Q9Y4P1)
inactive: [1] 0.078 | [2] -0.361 | [3] 0.056 | [4] -0.004 | [5] -0.024 | [6] -0.12 | [7] -0.286 | [8] 0.184 | [9] 0.003 | [10] -0.277

ARL6IP6 (UniProt Q8N6S5)
Sequence of UniProt Q8N6S5 (Q8N6S5 whole entry, looked up): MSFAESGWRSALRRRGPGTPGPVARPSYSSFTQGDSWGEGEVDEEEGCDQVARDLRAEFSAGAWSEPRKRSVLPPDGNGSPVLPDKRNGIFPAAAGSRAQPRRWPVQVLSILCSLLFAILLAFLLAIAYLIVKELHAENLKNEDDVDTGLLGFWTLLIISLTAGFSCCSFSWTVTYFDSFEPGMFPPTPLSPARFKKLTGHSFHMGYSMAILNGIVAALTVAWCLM
inactive: [1] 0.046 | [2] -0.016 | [3] 0.017 | [4] -0.042 | [5] -0.005 | [6] -0.008 | [7] -0.22 | [8] -0.042 | [9] 0.03 | [10] 0.175

ADH5 (UniProt P11766)
inactive: [1] -0.021 | [2] 0.033 | [3] 0.032 | [4] -0.033 | [5] -0.002 | [6] -0.014 | [7] -0.003 | [8] -0.031 | [9] -0.033 | [10] -0.003

AGPAT1 (UniProt Q99943)
inactive: [1] 0.017 | [2] 0.187 | [3] 0.043 | [4] -0.018 | [5] 0.041 | [6] -0.106 | [7] 0.012 | [8] 0.014 | [9] 0.019 | [10] 0.096

BECN1 (UniProt Q14457)
Sequence of UniProt Q14457 (Q14457 whole entry, looked up): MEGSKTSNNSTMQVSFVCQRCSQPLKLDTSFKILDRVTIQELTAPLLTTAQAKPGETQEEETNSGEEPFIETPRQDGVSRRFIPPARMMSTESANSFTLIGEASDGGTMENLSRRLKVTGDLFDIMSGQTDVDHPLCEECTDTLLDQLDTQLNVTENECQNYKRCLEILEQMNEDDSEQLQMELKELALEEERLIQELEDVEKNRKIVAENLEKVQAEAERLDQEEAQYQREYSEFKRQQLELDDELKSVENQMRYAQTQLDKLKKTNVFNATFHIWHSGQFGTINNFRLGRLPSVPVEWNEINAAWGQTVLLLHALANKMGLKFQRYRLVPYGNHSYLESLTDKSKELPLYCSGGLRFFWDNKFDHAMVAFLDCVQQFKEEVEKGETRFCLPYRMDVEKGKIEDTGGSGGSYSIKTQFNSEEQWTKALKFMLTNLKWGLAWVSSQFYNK
inactive: [1] 0.141 | [2] -0.126 | [3] 0.043 | [4] 0.093 | [6] 0.138 | [7] 0.034 | [8] -0.066 | [9] -0.004 | [10] -0.019
active: [5] 0.283

AP2A1 (UniProt O95782)
inactive: [1] -0.011 | [2] -0.127 | [3] -0.006 | [5] -0.015 | [6] 0.01 | [7] -0.126 | [8] 0.02 | [9] 0.039 | [10] 0.081
active: [4] -0.237

BYSL (UniProt Q13895)
inactive: [1] -0.003 | [2] -0.049 | [3] 0 | [4] 0.05 | [5] -0.041 | [6] -0.012 | [7] 0.1 | [8] 0.135 | [9] 0.037 | [10] -0.094

ACSL5 isoform 3 (UniProt Q9ULC5)
Sequence of UniProt Q9ULC5 (Q9ULC5 whole entry, looked up): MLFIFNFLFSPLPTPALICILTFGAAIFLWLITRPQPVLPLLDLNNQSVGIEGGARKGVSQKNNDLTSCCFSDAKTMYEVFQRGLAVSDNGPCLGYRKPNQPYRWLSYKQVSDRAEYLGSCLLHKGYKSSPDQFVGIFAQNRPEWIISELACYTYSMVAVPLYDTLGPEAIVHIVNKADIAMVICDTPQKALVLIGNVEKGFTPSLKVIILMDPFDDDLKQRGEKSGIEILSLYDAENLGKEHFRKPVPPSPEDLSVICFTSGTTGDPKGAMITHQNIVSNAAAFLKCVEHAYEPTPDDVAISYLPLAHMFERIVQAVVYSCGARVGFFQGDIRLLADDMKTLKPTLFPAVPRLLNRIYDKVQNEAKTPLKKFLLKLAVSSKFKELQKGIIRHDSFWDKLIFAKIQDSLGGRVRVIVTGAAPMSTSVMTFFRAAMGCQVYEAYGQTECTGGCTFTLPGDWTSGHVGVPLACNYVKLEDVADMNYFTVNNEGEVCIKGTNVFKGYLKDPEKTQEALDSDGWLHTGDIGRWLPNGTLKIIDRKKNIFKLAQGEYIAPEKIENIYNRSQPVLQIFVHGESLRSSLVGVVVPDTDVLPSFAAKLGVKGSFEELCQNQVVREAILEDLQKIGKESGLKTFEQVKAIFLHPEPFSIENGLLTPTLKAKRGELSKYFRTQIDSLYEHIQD
inactive: [1] -0.014 | [2] -0.146 | [3] 0.11 | [4] 0.009 | [5] -0.024 | [6] 0.021 | [7] -0.076 | [8] -0.033 | [9] 0.059 | [10] -0.316

AAMP (UniProt Q13685)
inactive: [1] 0.027 | [2] 0.115 | [3] -0.007 | [4] -0.006 | [5] 0.022 | [6] -0.047 | [7] 0.053 | [8] -0.03 | [9] -0.037 | [10] 0.038

ATP1B3 (UniProt P54709)
Sequence of UniProt P54709 (P54709 whole entry, looked up): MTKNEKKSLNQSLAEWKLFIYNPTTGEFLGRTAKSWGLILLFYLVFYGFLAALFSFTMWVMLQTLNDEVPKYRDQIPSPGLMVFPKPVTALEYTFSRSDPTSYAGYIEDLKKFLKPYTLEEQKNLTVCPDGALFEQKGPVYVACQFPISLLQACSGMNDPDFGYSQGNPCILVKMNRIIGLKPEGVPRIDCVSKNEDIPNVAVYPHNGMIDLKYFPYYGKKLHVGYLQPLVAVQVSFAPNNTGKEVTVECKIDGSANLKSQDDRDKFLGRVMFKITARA
inactive: [1] 0.053 | [2] 0.111 | [3] 0.027 | [4] -0.152 | [5] 0.028 | [6] -0.013 | [7] -0.019 | [8] -0.04 | [9] -0.042 | [10] 0.165

AK6 (UniProt Q9Y3D8)
inactive: [1] 0.151 | [2] -0.156 | [3] 0.175 | [4] 0.115 | [5] 0.075 | [6] -0.049 | [7] 0.036 | [8] 0.065 | [9] 0.008 | [10] -0.085

BAIAP2 (UniProt Q9UQB8)
inactive: [1] 0.023 | [2] -0.115 | [3] 0 | [4] -0.039 | [5] 0.014 | [6] -0.053 | [7] -0.061 | [8] 0.08 | [9] 0.086 | [10] -0.057

APLP2 (UniProt Q06481)
inactive: [1] 0 | [2] 0.032 | [3] -0.012 | [4] -0.035 | [5] 0.088 | [6] 0.117 | [7] 0.103 | [8] -0.049 | [9] 0.049 | [10] 0.16

ARL1 (UniProt P40616)
Sequence of UniProt P40616 (P40616 whole entry, looked up): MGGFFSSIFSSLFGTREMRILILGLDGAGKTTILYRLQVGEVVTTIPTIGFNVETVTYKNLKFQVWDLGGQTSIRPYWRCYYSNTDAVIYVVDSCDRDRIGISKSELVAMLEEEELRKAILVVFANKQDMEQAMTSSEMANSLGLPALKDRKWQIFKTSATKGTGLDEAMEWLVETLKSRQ
inactive: [1] 0.01 | [2] -0.073 | [3] 0.094 | [4] -0.092 | [5] -0.004 | [6] -0.111 | [7] 0.028 | [8] 0.031 | [9] 0.018 | [10] -0.064

ACP2 (UniProt P11117)
Sequence of UniProt P11117 (P11117 whole entry, looked up): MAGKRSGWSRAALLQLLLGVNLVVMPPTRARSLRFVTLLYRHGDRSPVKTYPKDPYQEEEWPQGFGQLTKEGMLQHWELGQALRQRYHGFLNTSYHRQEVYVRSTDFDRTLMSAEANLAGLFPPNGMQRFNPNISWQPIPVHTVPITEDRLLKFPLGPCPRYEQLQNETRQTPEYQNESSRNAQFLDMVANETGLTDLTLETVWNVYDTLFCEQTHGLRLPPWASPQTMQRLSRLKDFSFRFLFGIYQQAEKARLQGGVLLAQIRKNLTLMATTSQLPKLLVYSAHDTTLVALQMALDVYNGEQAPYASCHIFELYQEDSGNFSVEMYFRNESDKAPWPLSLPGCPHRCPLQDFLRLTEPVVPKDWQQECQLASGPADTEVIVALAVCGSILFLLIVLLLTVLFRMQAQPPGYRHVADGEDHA
inactive: [1] 0.06 | [2] -0.051 | [3] 0.017 | [4] -0.016 | [5] 0.023 | [6] -0.071 | [7] 0 | [8] -0.031 | [9] 0.016 | [10] -0.036

ALDH6A1 (UniProt Q02252)
inactive: [1] -0.008 | [2] 0.042 | [3] 0.109 | [4] 0.009 | [5] 0.106 | [6] -0.057 | [7] -0.054 | [8] 0.008 | [9] 0.033 | [10] -0.042

ASH2L (UniProt Q9UBL3)
inactive: [1] 0.008 | [2] 0.126 | [3] 0.046 | [4] 0.058 | [5] 0.028 | [6] 0.004 | [7] 0.068 | [8] 0.02 | [9] -0.068 | [10] 0.036

ANKZF1 (UniProt Q9H8Y5)
inactive: [1] 0.031 | [2] -0.037 | [3] -0.135 | [4] 0.174 | [5] -0.15 | [6] 0.007 | [7] 0.021 | [8] -0.068 | [9] -0.059 | [10] -0.349

ADD3 (UniProt Q9UEY8)
inactive: [1] 0 | [2] 0.023 | [3] 0.018 | [4] -0.079 | [5] 0.023 | [6] -0.029 | [7] -0.053 | [8] -0.059 | [9] 0.016 | [10] 0.061

AP2M1 (UniProt Q96CW1)
inactive: [1] 0.018 | [2] -0.066 | [3] -0.04 | [4] -0.193 | [5] -0.036 | [6] -0.002 | [7] -0.09 | [8] -0.007 | [9] 0.029 | [10] 0.044

ACIN1 (UniProt Q9UKV3)
inactive: [1] -0.011 | [2] -0.014 | [3] 0.068 | [4] -0.12 | [5] 0.005 | [6] 0.01 | [7] -0.003 | [8] 0.002 | [9] 0.029 | [10] 0.007

ADRM1 (UniProt Q16186)
inactive: [1] 0.006 | [2] -0.109 | [3] -0.028 | [4] 0.138 | [5] -0.036 | [6] -0.056 | [7] -0.028 | [8] 0.069 | [9] 0.041 | [10] -0.05

AIFM2 (UniProt Q9BRQ8)
Sequence of UniProt Q9BRQ8 (Q9BRQ8 whole entry, looked up): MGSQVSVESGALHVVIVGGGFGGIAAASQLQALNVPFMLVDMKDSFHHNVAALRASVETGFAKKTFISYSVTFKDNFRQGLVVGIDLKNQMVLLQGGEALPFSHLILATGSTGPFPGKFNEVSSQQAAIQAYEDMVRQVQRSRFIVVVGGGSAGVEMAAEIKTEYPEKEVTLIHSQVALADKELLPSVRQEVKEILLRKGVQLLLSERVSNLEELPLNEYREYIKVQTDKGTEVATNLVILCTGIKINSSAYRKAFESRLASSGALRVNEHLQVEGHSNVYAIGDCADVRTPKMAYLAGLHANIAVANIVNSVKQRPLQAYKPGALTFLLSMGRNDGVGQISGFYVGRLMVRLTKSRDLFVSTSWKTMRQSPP
inactive: [1] 0.039 | [2] 0.098 | [3] -0.013 | [4] -0.067 | [5] 0.07 | [6] 0.022 | [7] -0.029 | [8] -0.032 | [9] 0.08
active: [10] 0.207

ADD1 isoform 3 (UniProt P35611)
inactive: [1] 0.018 | [2] 0.005 | [3] -0.011 | [4] -0.109 | [5] 0.011 | [6] -0.054 | [7] -0.008 | [8] -0.015 | [9] 0.001 | [10] 0.045

ANAPC2 (UniProt Q9UJX6)
inactive: [1] -0.025 | [2] -0.084 | [3] 0.034 | [4] 0.035 | [5] 0.027 | [6] -0.044 | [7] 0.012 | [8] 0.028 | [9] 0.022 | [10] -0.02

BUB1B isoform 3 (UniProt O60566)
Sequence of UniProt O60566 (O60566 whole entry, looked up): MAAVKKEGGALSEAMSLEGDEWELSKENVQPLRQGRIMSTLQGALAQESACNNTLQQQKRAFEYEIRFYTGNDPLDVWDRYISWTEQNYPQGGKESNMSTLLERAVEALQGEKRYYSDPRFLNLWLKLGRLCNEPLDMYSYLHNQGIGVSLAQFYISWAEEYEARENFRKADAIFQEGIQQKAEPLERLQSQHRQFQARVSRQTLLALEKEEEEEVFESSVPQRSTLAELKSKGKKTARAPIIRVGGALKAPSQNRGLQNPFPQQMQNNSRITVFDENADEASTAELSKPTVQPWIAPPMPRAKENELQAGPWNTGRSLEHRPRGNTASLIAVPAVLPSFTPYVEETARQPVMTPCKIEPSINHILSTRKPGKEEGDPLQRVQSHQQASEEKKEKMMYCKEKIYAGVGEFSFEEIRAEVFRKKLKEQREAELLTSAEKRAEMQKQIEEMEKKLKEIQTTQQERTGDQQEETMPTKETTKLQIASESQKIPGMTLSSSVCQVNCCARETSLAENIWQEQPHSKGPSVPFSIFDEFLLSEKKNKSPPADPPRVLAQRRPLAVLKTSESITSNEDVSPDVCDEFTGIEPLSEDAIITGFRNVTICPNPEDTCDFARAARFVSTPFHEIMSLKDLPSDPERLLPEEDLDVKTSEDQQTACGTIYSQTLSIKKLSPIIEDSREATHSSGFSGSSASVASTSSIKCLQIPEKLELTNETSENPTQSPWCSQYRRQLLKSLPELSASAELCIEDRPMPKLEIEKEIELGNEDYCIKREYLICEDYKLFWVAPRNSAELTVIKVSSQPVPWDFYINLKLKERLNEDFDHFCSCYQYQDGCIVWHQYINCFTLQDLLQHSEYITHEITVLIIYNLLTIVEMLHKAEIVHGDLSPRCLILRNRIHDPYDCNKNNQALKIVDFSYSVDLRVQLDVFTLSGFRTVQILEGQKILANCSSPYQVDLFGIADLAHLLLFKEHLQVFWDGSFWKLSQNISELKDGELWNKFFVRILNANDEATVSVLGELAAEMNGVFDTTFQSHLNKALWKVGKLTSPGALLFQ
inactive: [1] -0.015 | [2] -0.108 | [3] 0.013 | [4] 0.083 | [5] 0.011 | [6] -0.207 | [7] 0.119 | [8] 0.057 | [9] 0.047 | [10] -0.072

ARFGAP2 (UniProt Q8N6H7)
Sequence of UniProt Q8N6H7 (Q8N6H7 whole entry, looked up): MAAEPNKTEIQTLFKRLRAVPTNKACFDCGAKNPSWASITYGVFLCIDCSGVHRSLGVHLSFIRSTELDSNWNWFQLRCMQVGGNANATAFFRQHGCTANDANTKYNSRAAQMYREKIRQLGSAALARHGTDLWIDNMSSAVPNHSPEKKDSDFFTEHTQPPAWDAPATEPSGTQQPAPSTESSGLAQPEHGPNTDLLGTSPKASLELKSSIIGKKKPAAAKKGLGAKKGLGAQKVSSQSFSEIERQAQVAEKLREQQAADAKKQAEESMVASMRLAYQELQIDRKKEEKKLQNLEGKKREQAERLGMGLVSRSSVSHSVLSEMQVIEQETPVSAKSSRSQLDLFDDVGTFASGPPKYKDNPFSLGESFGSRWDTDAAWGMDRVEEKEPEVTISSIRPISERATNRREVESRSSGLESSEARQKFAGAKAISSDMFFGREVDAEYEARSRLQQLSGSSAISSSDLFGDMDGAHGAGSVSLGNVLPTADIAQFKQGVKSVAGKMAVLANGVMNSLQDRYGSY
inactive: [1] -0.04 | [2] 0.042 | [3] 0.062 | [4] 0.007 | [5] 0.033 | [6] -0.101 | [7] 0.026 | [8] 0.066 | [9] -0.009 | [10] 0.039

ARF4 (UniProt P18085)
active: [10] 0.254
inactive: [1] 0.057 | [2] 0.081 | [3] 0.122 | [4] -0.018 | [5] 0.081 | [6] -0.074 | [7] -0.021 | [8] 0.017 | [9] -0.034
